Assay results: PubChem BioAssay (NCATS)
Records with an inconclusive call do not appear. The source made the active and inactive calls. Calls come from the whole dose curve; as a rule, active = well fitted inhibition curve with a large enough effect; inconclusive = small, poorly fitted or top-dose-only effect; inactive = flat fitted curve, though single readings scatter.

Assays:
TAB113 = experiment: qHTS profiling for inhibitors of Plasmodium falciparum proliferation (AID 504749); note: potency is the fitted concentration of half-maximal effect; conditions: P. falciparum in erythrocytes, SYBR Green DNA, 72 h; series mostly up to 28.7 µM
In short: (§1)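 P. falciparum-infected erythrocytes (0.3% parasitemia, 2.5% hematocrit) incubated with compound 72 h at 37 C, 5% CO2. Parasite DNA detected by SYBR Green after lysis, overnight at room temperature; normalised to 0.29 uM artemisinin and DMSO.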

TAB165 = experiment: as above; conditions: P. falciparum in erythrocytes, SYBR Green DNA, 72 h; series mostly up to 28.7 µM
In short: as §1

CRL-7250 = normal cell line; experiment: Cytotoxic Profiling of Annotated Libraries Using Quantitative High-Throughput Screening (AID 1296008); conditions: Five cell lines viability, CellTiter-Glo ATP luminescence, 48-72 h; max response: stronger effect = lower value; note: potency is the fitted concentration of half-maximal effect; for max response: % is set by controls: 0 for no effect and ±100 for the full control effect
In short: (§2)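 Cells exposed to compounds for 48 or 72 hr at 37 degrees Celsius. Viability read as ATP-coupled luminescence with CellTiter-Glo after 10 min at room temperature.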

HaCat [1] = experiment: as above; conditions: Five cell lines viability, CellTiter-Glo ATP luminescence, 48-72 h; max response: stronger effect = lower value
In short: as §2

KB-3-1 = experiment: as above; conditions: Five cell lines viability, CellTiter-Glo ATP luminescence, 48-72 h; max response: stronger effect = lower value
In short: as §2

NIH3T3 = experiment: as above; conditions: Five cell lines viability, CellTiter-Glo ATP luminescence, 48-72 h; max response: stronger effect = lower value
In short: as §2

HACAT [2] = experiment: qHTS assay to identify novel small-molecules to repurpose for Merkel cell carcinoma treatment (AID 1296009); conditions: MCC and control cell lines, CellTiter-Glo viability, 72 h; at 44.8 µM (top of the series) unless noted
In short: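 Cells were treated for 72 hr at 37 degree celsius with compounds in 8- or 11-point dose response. Viability was read by CellTiter-Glo luminescence, normalized to no-cell (cytotoxicity) and DMSO controls.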

W2 = experiment: qHTS profiling for inhibitors of Plasmodium falciparum proliferation (AID 504749); note: potency is the fitted concentration of half-maximal effect; conditions: P. falciparum in erythrocytes, SYBR Green DNA, 72 h; series mostly up to 28.7 µM
In short: as §1

HEK293 = experiment: Cytotoxic Profiling of Annotated Libraries Using Quantitative High-Throughput Screening (AID 1296008); conditions: Five cell lines viability, CellTiter-Glo ATP luminescence, 48-72 h; max response: stronger effect = lower value; note: potency is the fitted concentration of half-maximal effect; for max response: % is set by controls: 0 for no effect and ±100 for the full control effect
In short: as §2
Note: nearly all actives have a fitted effect of over 60% in size.

CC(C)=CCOc1ccc(/C=C/C(=O)c2ccc(OCC=C(C)C)cc2OCC(=O)O)cc1
inactive: Potency (TAB113) | Potency (TAB165) | max response (CRL-7250) -15.2% | outcome (HaCat [1]) | max response (KB-3-1) 1.11% | outcome (NIH3T3) | outcome (HACAT [2])

Cc1ccc(O)c([C@H](CCN(C(C)C)C(C)C)c2ccccc2)c1
inactive: max response (CRL-7250) -4.37% | outcome (HaCat [1]) | max response (KB-3-1) -10.6% | max response (NIH3T3) -1.6% | outcome (HACAT [2])
active: Potency (TAB113) 3.98 µM | Potency (TAB165) 2.24 µM | Potency (W2) 0.849 µM

CCCCOC(=O)CC(CC(=O)OCCCC)(OC(C)=O)C(=O)OCCCC
inactive: max response (CRL-7250) -18.3% | outcome (HaCat [1]) | max response (KB-3-1) 0.604% | max response (NIH3T3) -2.35% | outcome (HACAT [2])

CCN(CC)CCOc1ccc2c(c1)C(=O)c1cc(OCCN(CC)CC)ccc1-2
inactive: max response (KB-3-1) 41.3%
active: Potency (TAB113) 11.2 µM | Potency (W2) 13.5 µM | Potency (CRL-7250) 23.7 µM | Potency (HEK293) 7.5 µM

OCCOCCN1CCN(C2=Nc3ccccc3Sc3ccccc32)CC1
active: Potency (W2) 4.26 µM
inactive: Potency (TAB113) | Potency (TAB165) | max response (CRL-7250) -6.31% | outcome (HaCat [1]) | max response (KB-3-1) -2.1% | max response (NIH3T3) -7.78% | outcome (HACAT [2])

CCN(CC)CCOC(=O)C(Cc1cccc2ccccc12)CC1CCCO1 (stereo unspecified)
inactive: max response (CRL-7250) -0.146% | outcome (HaCat [1]) | max response (KB-3-1) 13.9% | max response (NIH3T3) 3.27% | outcome (HACAT [2])

C#C[C@]1(O)CC[C@H]2[C@@H]3CCC4=CC(=O)CC[C@@H]4[C@H]3CC[C@@]21CC
inactive: Potency (TAB113) | Potency (TAB165) | max response (CRL-7250) -4.9% | max response (HEK293) -17.9% | max response (NIH3T3) -3.66%

CN1CCc2cccc3c2[C@H]1Cc1ccc(O)c(O)c1-3
inactive: max response (CRL-7250) -21.4% | max response (KB-3-1) 10.6%
active: Potency (TAB165) 7.08 µM | Potency (W2) 3.01 µM | Potency (HEK293) 23.7 µM

C[N+]1(C)CCC(=C(c2ccccc2)c2ccccc2)CC1
inactive: Potency (TAB113) | Potency (W2) | max response (CRL-7250) -1% | outcome (HaCat [1]) | max response (KB-3-1) 3.66% | max response (NIH3T3) -1.38% | outcome (HACAT [2])

CN1CCN(c2c(F)cc3c(=O)c(C(=O)O)cn4c3c2SCC4)CC1
inactive: Potency (TAB113) | max response (CRL-7250) -2.29% | outcome (HaCat [1]) | max response (KB-3-1) -15.8% | max response (NIH3T3) -3.6% | outcome (HACAT [2])
